For 37 sequences, binding signal results are on record in PMC5700166.

In assay [1] the target is T1, GST-Nv-NF-kB (Ser allele) (Nematostella vectensis, UniProt A7UNT2 2-411).
T1 sequence: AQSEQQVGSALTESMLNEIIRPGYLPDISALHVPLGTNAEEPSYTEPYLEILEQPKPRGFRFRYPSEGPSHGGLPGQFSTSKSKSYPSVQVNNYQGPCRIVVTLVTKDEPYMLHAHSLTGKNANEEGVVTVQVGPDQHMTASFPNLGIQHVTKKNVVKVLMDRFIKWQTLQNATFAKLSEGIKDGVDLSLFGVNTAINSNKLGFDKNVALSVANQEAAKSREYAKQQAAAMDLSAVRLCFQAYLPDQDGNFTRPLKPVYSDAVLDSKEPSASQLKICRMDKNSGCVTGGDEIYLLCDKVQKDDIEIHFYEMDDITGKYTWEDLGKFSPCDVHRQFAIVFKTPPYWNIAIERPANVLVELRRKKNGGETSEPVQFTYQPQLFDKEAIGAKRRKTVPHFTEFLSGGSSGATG
Nature of the assay: protein-binding microarray (PBM); PBM: ~300 nM protein, 6 mM HEPES pH 7.8, 80 mM KCl, 0.5 mM EDTA, 0.5 mM EGTA, 6% glycerol, 35 ng/ul poly-dIdC, 1% milk, 1 h, room temperature; Ap Aiptasia and Nv Nematostella (sea anemones) / Co Capsaspora / Aq Amphimedon (sponge) / Dm Drosophila / Hu human; RHD is the Rel homology domain; high values mean tight binding. The settings on record: dsDNA, one strand shown.

The target of the next assay is GST-Hu-p50 (Homo sapiens, UniProt P19838 7-356). The description is as above. The settings on record: dsDNA, one strand shown.
Sequence of GST-Hu-p50 (P19838 7-356): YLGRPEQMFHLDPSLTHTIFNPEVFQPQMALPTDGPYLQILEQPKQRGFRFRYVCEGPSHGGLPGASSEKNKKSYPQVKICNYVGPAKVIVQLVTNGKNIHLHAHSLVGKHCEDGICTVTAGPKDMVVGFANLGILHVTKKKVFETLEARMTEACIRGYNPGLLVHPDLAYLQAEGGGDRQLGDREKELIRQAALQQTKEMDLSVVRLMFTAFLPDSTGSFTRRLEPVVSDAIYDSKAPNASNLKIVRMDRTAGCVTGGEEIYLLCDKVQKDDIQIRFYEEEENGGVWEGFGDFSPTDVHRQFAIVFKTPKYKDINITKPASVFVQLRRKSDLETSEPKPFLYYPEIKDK

For “CCGATTAACATCAGAATAACCCCTGATGTTAATCGGGTCTTGATTCGCTTGACGCTGCTG”, the binding signal in assay [1] was determined as 3.11 z-score; with GST-Hu-p50 it was 4.22 z-score.

On to “CCGATTAACATCAGGGGGTACCCTGATGTTAATCGGGTCTTGATTCGCTTGACGCTGCTG”, for which the binding signal in assay [1] amounted to 4.11 z-score; with GST-Hu-p50, 4.44 z-score.

For the sequence “CCGATTAACATCAATCTACCCCCTGATGTTAATCGGGTCTTGATTCGCTTGACGCTGCTG”, the binding signal in assay [1] is 4.13 z-score; with GST-Hu-p50, 4.39 z-score.

For the sequence “CCGATTAACATCATAAGCGGGGATGATGTTAATCGGGTCTTGATTCGCTTGACGCTGCTG”, the binding signal worked out at 3.83 z-score in assay [1] and 3.66 z-score in the assay with GST-Hu-p50.

Consider “CCGATTAACATCACCACTTTCCCTGATGTTAATCGGGTCTTGATTCGCTTGACGCTGCTG”, for which the binding signal amounted to 5.06 z-score in assay [1] and 3.47 z-score in the assay with GST-Hu-p50.

For “CCGATTAACATCACAACCCCCCCTGATGTTAATCGGGTCTTGATTCGCTTGACGCTGCTG”, the binding signal in assay [1] amounted to 4.57 z-score; with GST-Hu-p50, 4.53 z-score.

Consider “CCGATTAACATCAGGGGGTTAGATGATGTTAATCGGGTCTTGATTCGCTTGACGCTGCTG”, for which the binding signal stood at 3.46 z-score in assay [1] and 3.95 z-score in the assay with GST-Hu-p50.

Consider “CCGATTAACATCACGGGAGTTCCTGATGTTAATCGGGTCTTGATTCGCTTGACGCTGCTG”, for which the binding signal in assay [1] stood at 1.6 z-score; with GST-Hu-p50, 2.24 z-score.

As for “CCGATTAACATCACATTTTCCCATGATGTTAATCGGGTCTTGATTCGCTTGACGCTGCTG”, the binding signal in assay [1] is 5.22 z-score; with GST-Hu-p50, 3.45 z-score.

As to “CCGATTAACATCATTTCCCAAAATGATGTTAATCGGGTCTTGATTCGCTTGACGCTGCTG”, the binding signal in assay [1] worked out at 2.41 z-score; with GST-Hu-p50, 1.56 z-score.

With “CCGATTAACATCAGGGGAGAAAATGATGTTAATCGGGTCTTGATTCGCTTGACGCTGCTG”, the binding signal was determined as 5.87 z-score in assay [1] and 4.88 z-score with GST-Hu-p50.

As for “CCGATTAACATCAACATCCCCCCTGATGTTAATCGGGTCTTGATTCGCTTGACGCTGCTG”, the binding signal in assay [1] stood at 5.5 z-score; with GST-Hu-p50, 4.91 z-score.

In the case of “CCGATTAACATCAGAATGCCCCCTGATGTTAATCGGGTCTTGATTCGCTTGACGCTGCTG”, the binding signal in assay [1] was determined as 3.07 z-score; with GST-Hu-p50, 4.7 z-score.

In the case of “CCGATTAACATCAAAACAGCCCCTGATGTTAATCGGGTCTTGATTCGCTTGACGCTGCTG”, the binding signal in assay [1] came out at 3.68 z-score; with GST-Hu-p50, 4.54 z-score.

Regarding “CCGATTAACATCAAAAGACCCCCTGATGTTAATCGGGTCTTGATTCGCTTGACGCTGCTG”, the figures for the binding signal (in assay [1]; with GST-Hu-p50) were 5.47 z-score and 5.26 z-score, respectively.

For the sequence “CCGATTAACATCACGGGATTTACTGATGTTAATCGGGTCTTGATTCGCTTGACGCTGCTG”, the binding signal in assay [1] turned out to be 1.41 z-score; in the assay with GST-Hu-p50 it was 2.12 z-score.

For the sequence “CCGATTAACATCAGGTTTTTCCATGATGTTAATCGGGTCTTGATTCGCTTGACGCTGCTG”, the binding signal in assay [1] was determined as 1.02 z-score; in the assay with GST-Hu-p50, 1.41 z-score.

For “CCGATTAACATCAAAAAATACCATGATGTTAATCGGGTCTTGATTCGCTTGACGCTGCTG”, the binding signal stood at 2.92 z-score in assay [1] and 2.43 z-score with GST-Hu-p50.

For the sequence “CCGATTAACATCAGGGAATTACATGATGTTAATCGGGTCTTGATTCGCTTGACGCTGCTG”, the binding signal in assay [1] came to 4.68 z-score; in the assay with GST-Hu-p50, 3.82 z-score.

On to “CCGATTAACATCACTTTTTCCCATGATGTTAATCGGGTCTTGATTCGCTTGACGCTGCTG”, for which the binding signal in assay [1] came to 4.35 z-score; with GST-Hu-p50, 3.04 z-score.

Consider “CCGATTAACATCAGGGAGATTTATGATGTTAATCGGGTCTTGATTCGCTTGACGCTGCTG”, for which the binding signal in assay [1] came out at 4.27 z-score; with GST-Hu-p50, 4.86 z-score.

Consider “CCGATTAACATCAGGGGGACAAATGATGTTAATCGGGTCTTGATTCGCTTGACGCTGCTG”, for which the binding signal came to 5.1 z-score in assay [1] and 3.81 z-score with GST-Hu-p50.

Consider “CCGATTAACATCAGGGAATATTATGATGTTAATCGGGTCTTGATTCGCTTGACGCTGCTG”, for which the binding signal in assay [1] amounted to 5.41 z-score; in the assay with GST-Hu-p50, 3.86 z-score.

Take “CCGATTAACATCAGGGAAATATATGATGTTAATCGGGTCTTGATTCGCTTGACGCTGCTG”: the binding signal in assay [1] worked out at 5.62 z-score; with GST-Hu-p50, 4.03 z-score.

Consider “CCGATTAACATCATTCGGGAAAATGATGTTAATCGGGTCTTGATTCGCTTGACGCTGCTG”, for which the figures for the binding signal (in assay [1]; in the assay with GST-Hu-p50) were 4.94 z-score and 3.03 z-score, respectively.

For the sequence “CCGATTAACATCAAGAATTCCCGTGATGTTAATCGGGTCTTGATTCGCTTGACGCTGCTG”, the binding signal in assay [1] is 5.52 z-score; in the assay with GST-Hu-p50, 4.39 z-score.

Consider “CCGATTAACATCAAATTCCCAGCTGATGTTAATCGGGTCTTGATTCGCTTGACGCTGCTG”, for which the binding signal in assay [1] came to 3.85 z-score; in the assay with GST-Hu-p50, 2.81 z-score.

With “CCGATTAACATCAGGGGTTCCACTGATGTTAATCGGGTCTTGATTCGCTTGACGCTGCTG”, the figures for the binding signal (in assay [1]; in the assay with GST-Hu-p50) were 1.62 z-score and 2.51 z-score, respectively.

Regarding “CCGATTAACATCAGGTTTTCCCATGATGTTAATCGGGTCTTGATTCGCTTGACGCTGCTG”, the binding signal in assay [1] came to 5.41 z-score; with GST-Hu-p50 it was 3.27 z-score.

On to “CCGATTAACATCAAACCCCCCCGTGATGTTAATCGGGTCTTGATTCGCTTGACGCTGCTG”, for which the values for the binding signal (in assay [1]; in the assay with GST-Hu-p50) were 4.7 z-score and 5.27 z-score, respectively.

With “CCGATTAACATCAACACCCCCCCTGATGTTAATCGGGTCTTGATTCGCTTGACGCTGCTG”, the binding signal in assay [1] amounted to 3.82 z-score; with GST-Hu-p50 it was 3.88 z-score.

Consider “CCGATTAACATCAGATTCTCCCCTGATGTTAATCGGGTCTTGATTCGCTTGACGCTGCTG”, for which the results for the binding signal (in assay [1]; in the assay with GST-Hu-p50) were 6.01 z-score and 4.4 z-score, respectively.

For the sequence “CCGATTAACATCAGGGGGGGACCTGATGTTAATCGGGTCTTGATTCGCTTGACGCTGCTG”, the binding signal worked out at 3.87 z-score in assay [1] and 3.99 z-score with GST-Hu-p50.

“CCGATTAACATCACCCGCTTTATTGATGTTAATCGGGTCTTGATTCGCTTGACGCTGCTG”: the binding signal was 1.21 z-score in assay [1] and 1.46 z-score with GST-Hu-p50.

“CCGATTAACATCAAGTACCCCCCTGATGTTAATCGGGTCTTGATTCGCTTGACGCTGCTG”: the binding signal in assay [1] turned out to be 4.15 z-score; with GST-Hu-p50 it was 3.94 z-score.

On to “CCGATTAACATCAGGGATTTACCTGATGTTAATCGGGTCTTGATTCGCTTGACGCTGCTG”, for which the binding signal in assay [1] is 5.26 z-score; in the assay with GST-Hu-p50, 4.74 z-score.

“CCGATTAACATCAGACATTCCCATGATGTTAATCGGGTCTTGATTCGCTTGACGCTGCTG”: the binding signal in assay [1] is 2.32 z-score; with GST-Hu-p50, 1.02 z-score.
